The test system of one test is Klebsiella pneumoniae. The note with it: Concentration 32 ug.mL-1;; ASSAY_TEST Inhibition of Bacterial Growth; detection method Absorption (OD600); MEDIA CAMHB; plate type 384well; NBS; CORNING #3640; time 18 hr.
In another test the test system is Candida albicans. The following applies: Concentration 32 ug.mL-1; ASSAY_TEST Inhibition of Fungal Growth; detection method Absorption (OD530).
The next test deals with Cryptococcus neoformans. The following applies: Concentration 32 ug.mL-1; ASSAY_TEST Inhibition of Fungal Growth; detection method Resazurin; Absorption (OD600-OD570); plate type 384well; NBS; CORNING #3640. For orientation: The colour change of resazurin is a common sign of viable cells or microbes.

Potency and affinity values are given separately.

Turning to `COc1ccc(OC)c(NC(=O)Cn2nc3c4cc(-c5ccc(F)cc5)nn4ccn3c2=O)c1`, the results for the Inhibition in the test with Klebsiella pneumoniae, with Candida albicans and in the test on Cryptococcus neoformans were 1.37%, 3.04% and -6.46%, respectively.
`COc1cccc(-n2ccn3c(SCC(=O)Nc4ccc(Cl)cc4)nnc3c2=O)c1`: the Inhibition is on record as 5.48% in the test with Klebsiella pneumoniae, 2.88% in the test on Candida albicans and -10.21% in the test on Cryptococcus neoformans.
Take `CCc1ccccc1NC(=O)Cn1nc2n(C)c(=O)c3c(c(-c4ccccc4)cn3C)n2c1=O`: the Inhibition with Klebsiella pneumoniae is recorded as 1.01%; in the test with Candida albicans, 6.61%; in the test on Cryptococcus neoformans it was -4.79%.
With `COc1cc(NC(=O)Cn2nc3ccc(-c4ccc(Cl)cc4)nn3c2=O)cc(OC)c1`, the results for the Inhibition in the test with Klebsiella pneumoniae, with Candida albicans and in the test on Cryptococcus neoformans were 6.35%, 1.47% and -13.03%, respectively.
Consider `COc1ccc(CNC(=O)CCc2nnc3c4cc(-c5ccc(Cl)cc5)nn4ccn23)cc1OC`, for which the Inhibition with Klebsiella pneumoniae is reported as 10.48%; in the test with Candida albicans, 1.41%; with Cryptococcus neoformans, -19.71%.
In the case of `Cc1cccc(N(Cc2cccc(F)c2)S(=O)(=O)c2cccn3c(C)nnc23)c1`, the Inhibition is 14.45% in the test with Klebsiella pneumoniae, 2.26% in the test on Candida albicans and -8.56% with Cryptococcus neoformans.
Taken in the same sequence, the figures for `O=c1n(Cc2ccc3c(c2)OCO3)nc2c(S(=O)(=O)N3CCCC3)cccn12` were 5.42%, 0.37% and -5.87%.
Regarding `COc1cccc(-n2ccn3c(SCC(=O)c4cc(C)ccc4C)nnc3c2=O)c1`, the Inhibition in the test on Klebsiella pneumoniae was 13.22%; in the test with Candida albicans, 5.19%; in the test with Cryptococcus neoformans, -12.08%.
For `O=C(CSc1nnc2n(CC3CCCO3)c(=O)c3sccc3n12)Nc1ccc(F)cc1Cl` (stereo not given) the same measures were 1.23%, -2.01% and -23.1%.
Turning to `COc1ccc(NC(=O)Cn2nc3c(N4CCOCC4)nccn3c2=O)c(OC)c1`, the Inhibition was 20.77% in the test on Klebsiella pneumoniae, 0.63% with Candida albicans and -16.42% with Cryptococcus neoformans.
Turning to `CC(C)c1nnc2c(=O)n(CC(=O)Nc3cccc(Br)c3)c3ccccc3n12`, the Inhibition in the test with Klebsiella pneumoniae is 13.24%; in the test with Candida albicans, 6.25%; in the test on Cryptococcus neoformans, -13.28%.
Taken in the same sequence, the figures for `Cc1cc(C)cc(Nc2nc(C)cc3nn(CC(=O)NCc4ccco4)c(=O)n23)c1` were 10.95%, 2.86% and -8.71%.
Taken in the same sequence, the figures for `Cc1cccc(CN(c2ccc(C(C)C)cc2)S(=O)(=O)c2cccn3c(C)nnc23)c1` were 9.59%, 3.05% and -9.59%.
Taken in the same sequence, the figures for `COc1ccc(N(Cc2cccc(OC)c2)S(=O)(=O)c2ccc3nnc(C)n3c2)cc1` were 9.44%, 0.91% and -1.64%.
Consider `COc1ccc(NC(=O)Cn2nc3ccc(SC(C)C)nn3c2=O)cc1OC`, for which the Inhibition was 9.91% in the test with Klebsiella pneumoniae, 1.32% in the test on Candida albicans and -1.1% in the test with Cryptococcus neoformans.
Taken in the same sequence, the figures for `CCOc1ccc(-n2ccn3c(=O)n(CC(=O)Nc4ccc(Br)cc4)nc3c2=O)cc1` were 8.93%, 2.12% and -3.26%.
With `CCCCOc1ccc(-c2cc3c4nnc(SCC(=O)Nc5ccc(CC)cc5)n4ccn3n2)cc1`, the figures for the Inhibition in the test on Klebsiella pneumoniae, with Candida albicans and with Cryptococcus neoformans were 9.73%, 2.18% and -11.7%, respectively.
As for `Cc1cc(C)cc(N(Cc2cccc(Cl)c2)S(=O)(=O)c2cccn3cnnc23)c1`, the Inhibition in the test with Klebsiella pneumoniae is reported as 9.53%; in the test with Candida albicans, 1.12%; with Cryptococcus neoformans, -7.68%.
With `COc1ccccc1NC(=O)Cn1c(=O)c2nnc(C(C)C)n2c2ccccc21`, the Inhibition in the test with Klebsiella pneumoniae is reported as 6.56%; with Candida albicans it was -0.06%; in the test on Cryptococcus neoformans, -9.5%.
Taken in the same sequence, the figures for `Cc1cc(C)cc(NC(=O)Cn2nc3c(Sc4cccc(C)c4)nc4ccccc4n3c2=O)c1` were 5.29%, 1.16% and -15.02%.
For the molecule `O=C(Cn1nc2c(Sc3cccc(F)c3)nccn2c1=O)N1CCN(c2ccccc2)CC1`, the results for the Inhibition in the test with Klebsiella pneumoniae, with Candida albicans and in the test on Cryptococcus neoformans were 4.19%, 0.68% and -2.85%, respectively.
Taken in the same sequence, the figures for `CCOc1ccc(-n2ccn3c(SCC(=O)Nc4ccc(C)cc4Cl)nnc3c2=O)cc1` were 9.51%, 5.12% and -6.58%.
As for `Cc1ccc(CN(c2ccc(F)cc2)S(=O)(=O)c2ccc3nnc(C)n3c2)cc1`, the Inhibition was -1.29% with Klebsiella pneumoniae, 5.66% in the test with Candida albicans and -6.24% in the test on Cryptococcus neoformans.
For `COc1cccc(NC(=O)Cn2nc3c(=O)n(-c4ccc(Br)cc4)ccn3c2=O)c1`, the Inhibition with Klebsiella pneumoniae was 6.98%; in the test with Candida albicans it was 1.08%; with Cryptococcus neoformans, -6.3%.
On to `COc1ccc(-c2noc(Cn3nc4ccc(-c5ccccc5)nn4c3=O)n2)cc1OC`, for which the Inhibition in the test on Klebsiella pneumoniae is 11.35%; in the test on Candida albicans, 4.81%; in the test with Cryptococcus neoformans it was -11.77%.
For `O=C(Cn1nc2c3c4c(sc3ncn2c1=O)CCCC4)NCc1ccc(F)cc1`, the results for the Inhibition with Klebsiella pneumoniae, with Candida albicans and in the test with Cryptococcus neoformans were 9.92%, 15.82% and -14.13%, respectively.
On to `COC(=O)c1ccc(NC(=O)CSc2nnc3ccc(C(=O)Nc4cccc(F)c4)cn23)cc1`, for which the Inhibition in the test with Klebsiella pneumoniae is recorded as 4.63%; with Candida albicans it was 2.52%; in the test with Cryptococcus neoformans, -5.98%.
Regarding `CC(=O)c1cccc(NC(=O)CSc2nc3ccccc3n3c(C)nnc23)c1`, the Inhibition in the test with Klebsiella pneumoniae was 2.18%; in the test on Candida albicans, 5.91%; in the test with Cryptococcus neoformans, -6.11%.
Turning to `Cc1cc(C)cc(NC(=O)Cn2nc3c4cc(-c5ccc(Cl)cc5)nn4ccn3c2=O)c1`, the Inhibition in the test with Klebsiella pneumoniae is given as 7.37%; with Candida albicans, 6.87%; in the test with Cryptococcus neoformans, -7.11%.
Regarding `CCOc1ccc(NC(=O)Cn2nc3ccc(-c4ccccc4)nn3c2=O)cc1`, the Inhibition is 6.87% in the test on Klebsiella pneumoniae, 4.93% in the test with Candida albicans and -6.8% in the test with Cryptococcus neoformans.

As usually defined, the Inhibition is the drop in the measured response relative to a control, in per cent.
